Out of some 2,100 compounds screened, about 1,100 (52%) were called active. Another 29% or so got no clear call; they are omitted. Calls come from the whole dose curve; as a rule, active = well fitted inhibition curve with a large enough effect; inconclusive = small, poorly fitted or top-dose-only effect; inactive = no such curve, though single readings can be large or run the other way. The set was probably picked from earlier hits. The list shows a part of the results.
% is set by controls: 0 for no effect and ±100 for the full control effect; potency is the fitted concentration of half-maximal effect.

DNA dC->dU-editing enzyme APOBEC-3F (Homo sapiens), sequence (Q8IUX4 whole entry, looked up): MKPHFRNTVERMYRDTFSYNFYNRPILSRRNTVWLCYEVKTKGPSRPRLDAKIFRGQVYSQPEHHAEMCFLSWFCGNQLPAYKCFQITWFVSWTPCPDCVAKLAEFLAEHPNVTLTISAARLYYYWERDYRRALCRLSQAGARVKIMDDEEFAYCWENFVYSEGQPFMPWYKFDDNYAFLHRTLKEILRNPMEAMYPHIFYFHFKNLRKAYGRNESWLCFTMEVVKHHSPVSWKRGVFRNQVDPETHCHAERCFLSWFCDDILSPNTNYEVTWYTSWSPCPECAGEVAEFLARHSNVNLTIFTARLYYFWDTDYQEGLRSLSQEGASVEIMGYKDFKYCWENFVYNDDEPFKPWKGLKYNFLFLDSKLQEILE

The target of the test is DNA dC->dU-editing enzyme APOBEC-3F (Homo sapiens) (UniProt Q8IUX4). In words: qHTS for inhibitors of Vif-A3F interactions: Cherry picks counterscreen. Note: nearly all actives have a fitted effect of over 65% in size. Particulars: HeLa A3F-eYFP/Vif cells, eYFP fluorescence, 24 h; series mostly up to 46.1 µM; activity, negative = inhibitor: at the top concentration. In short, it runs like this:
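HeLa cells stably expressing A3F-eYFP and Vif, cultured overnight, then treated 24 h at 37 degrees C with compounds at several concentrations; yellow fluorescence (488 nm Ex/500-530 nm Em) imaged on Acumen; MG132 positive control.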
As for `Cc1cc(C(=O)N/N=C/c2ccc3c(c2)OCO3)c2ccccc2n1`, the Potency was 4.44 µM (active). The same measure, in the same setting: with `C/C(CC(=O)NCc1ccco1)=N\NC(=O)COc1ccc(Cl)cc1Cl` the figure was 12.5 µM (active). `N#C/C(=C\c1ccccc1[N+](=O)[O-])C(=O)NCc1ccccc1`: the “activity, negative = inhibitor” value is 0.631% (inactive). For the compound `CC(C)OC(=O)c1cc(C(=O)c2cc(F)ccc2O)coc1=N`, the Potency is 20.6 µM (active). On the same count and under the same terms, in the case of `COC(=O)c1sc(N)c(C(=O)OC)c1COC(=O)c1c(C)noc1C` it was 4.44 µM (active); in that of `COC(=O)c1cc(Nc2nc3ccccc3nc2NS(=O)(=O)c2ccc(C)cc2)ccc1Cl`, 18.4 µM (active); in that of `COc1ccc(-c2cnnc(N/N=C/c3ccc(O)c(OC)c3)n2)cc1`, 9.94 µM (active). On the same count and under the same terms, in the case of `CN1CCCc2cc(/C=C/c3ccnc4ccccc34)ccc21` it was 2.59 µM (active); in that of `COc1ccc(OC)c(-c2cc(-c3cccnc3)nc(N)c2C#N)c1`, 3.53 µM (active). The same measure, in the same setting: with `COc1ccc(C(=O)c2ccc(OC)c(OC)c2OC)cc1` the figure was 6.27 µM (active); with `Cc1ccc(/C=C2/NC(=O)N(Cc3ccccc3F)C2=O)s1`, 4.11 µM (active). For `O=c1oc2cc(O)ccc2cc1-c1nc(-c2ccc(Cl)c(Cl)c2)cs1`, the Potency is 2.06 µM (active). On the same count and under the same terms, with `COc1cccc(C(=O)Nc2ncc3c(n2)CC(c2ccc(OC)cc2OC)CC3=O)c1` (stereo not drawn) the figure was 11.2 µM (active); with `ClCc1nc2ccccc2n1Cc1ccccc1`, 18.4 µM (active); with `Cn1c(=O)c2cc(NC(=O)Cc3cccc4ccccc34)ccc2n1-c1ccccc1`, 7.04 µM (active). Take `CN(/N=C/c1ccc(-c2ccc([N+](=O)[O-])cc2)o1)c1ccccc1`: the Potency was 1.46 µM (active).

`C=C(/C=C/c1ccc(N(C)C)cc1)c1nc2ccccc2s1`: the Potency was 18.4 µM (active).

For the compound `CCOc1ccccc1N1CC(c2nc3ccccc3n2Cc2c(C)cc(C)cc2C)CC1=O` (stereo not drawn), the “activity, negative = inhibitor” value is -29.7% (inactive). On the same count and under the same terms, in the case of `O=C1OC(/C(=C\Nc2cc(Cl)ccc2O)[N+](=O)[O-])c2ccccc21` (stereo not drawn) it was -22.5% [at 36.9 µM] (inactive).

On to `Cc1cc(/C=C2\SC(=S)N(Cc3ccco3)C2=O)c(C)n1-c1cccnc1`, for which the Potency is 20.6 µM (active). As for `COCCCN(C(C)=O)c1nc(-c2ccc(OC)cc2)cs1`, the Potency was 17.7 µM (active). Take `COc1cc(/C=C2/SC(=Nc3ccc(O)cc3)NC2=O)ccc1O`: the Potency was 13 µM (active).

Turning to `CN1C(=O)/C(=C\c2ccc(N(C)C)cc2)OC1=S`, the Potency was 1.98 µM (active).

Consider `COc1ccc(NC(=O)c2sc3nc(-c4ccc(OC)cc4)cc(C(F)(F)F)c3c2N)cc1`, for which the Potency is 7.31 µM (active). With `CCOC(=O)COn1c(=O)c(-c2ccc(Br)cc2)[n+]([O-])c2ccccc21`, the “activity, negative = inhibitor” value is -17.5% (inactive). On the same count and under the same terms, in the case of `C=CCN1C(=O)/C(=C/c2ccc(O)c(OC)c2)S/C1=N/c1nccs1` it was 46.6% (inactive). For `CCN1C(=O)/C(=C2/Sc3ccc(OC)cc3N2C)SC1=Nc1cccc(O)c1`, the Potency is 17.7 µM (active).

Take `Cc1ccc(S(=O)(=O)CCSc2nc(C)cc(C(F)(F)F)c2C#N)cc1`: the Potency is 12.5 µM (active). As for `CCN(CC)c1ccc(/C=c2/sc3nnc(-c4ccccc4C)n3c2=O)cc1`, the Potency was 16.4 µM (active). The same measure, in the same setting: in the case of `O=C(COc1ccc(C(=O)c2ccccc2)cc1)NCc1ccc(F)cc1` it was 1.98 µM (active). With `Nc1c(C(=O)Nc2nccs2)sc2nc(-c3cccs3)cc(C(F)(F)F)c12`, the Potency was 11.2 µM (active). Still for that read-out and setting: with `CC(=O)c1cccc(-c2ccnc3c2CC(C(=O)Nc2ccc(Cl)cc2)O3)c1` (stereo not drawn) the figure was 4.98 µM (active). Take `COc1ccc(NC(=O)c2cc(-c3ccccc3OC)on2)cc1`: the Potency is 6.27 µM (active).

In the case of `CCOC(=O)c1c(-c2ccc(C)cc2)csc1NC(=O)/C(C#N)=C/c1ccc(O)c(OC)c1`, the “activity, negative = inhibitor” value is 16.7% [at 36.9 µM] (inactive). For the compound `CCOC(=O)c1c(C)nc2sc(C(=O)Nc3ccc(OC)cc3)c(N)c2c1-c1ccc(OC)cc1`, the Potency is 2.8 µM (active). Regarding `CCOc1cc(/C=C2\N=C(SC(C)C(N)=O)N(c3ccc(OC(F)F)cc3)C2=O)ccc1O` (stereo not drawn), the Potency is 4.44 µM (active). The same measure, in the same setting: in the case of `Fc1ccc(-c2cnn3c(-c4cccs4)ccnc23)cc1` it was 15.8 µM (active); in that of `COc1ccc(C)c(Cn2c(-c3nonc3N)nc3ccccc32)c1`, 1.58 µM (active). The same measure, in the same setting: in the case of `COc1ccc(C(C)(O)c2nc(-c3ccccc3OC)cs2)cc1` (stereo not drawn) it was 12.5 µM (active); in that of `CC(=O)N/N=C/c1cc(C(C)(C)C)cc(/C=N/NC(C)=O)c1O`, 23.1 µM (active); in that of `CCCN1CCc2c(sc(NC(=O)c3ccc(S(=O)(=O)N(C)c4ccccc4)cc3)c2C(=O)NC)C1`, 18.4 µM (active).

`CCS(=O)(=O)N1CCc2cc(C(=O)N3CCN(c4cccc(C(F)(F)F)c4)CC3)ccc21`: the “activity, negative = inhibitor” value was -6.58% (inactive). Regarding `Cn1c(=O)c2c(nc(NC3CCCC3)n2C)n(C)c1=O`, the “activity, negative = inhibitor” value was 7.15% (inactive). For the compound `CCN(CC)c1ccc(/C=C2\C(=N)N3N=C(CC(=O)N4CCOCC4)SC3=NC2=O)cc1`, the Potency is 0.0353 µM (active).

For the compound `Cc1ccc(C2=NN(C(=O)c3cccs3)C(c3ccccc3O)C2)cc1` (stereo not drawn), the “activity, negative = inhibitor” value is -4.39% [at 36.9 µM] (inactive). Regarding `Cc1cc(Br)ccc1SCC(=O)OC/C(O)=C(\C#N)c1nc2ccccc2[nH]1`, the “activity, negative = inhibitor” value was -16.4% (inactive). As for `Cc1cc2c(cc(C(=O)OCC(=O)NCc3cccs3)n2C(C)C)o1`, the Potency was 1.77 µM (active). On to `CCOc1cc(N(CC)CC)ccc1/C=C(/C#N)c1nc2ccccc2[nH]1`, for which the “activity, negative = inhibitor” value was 47.3% (inactive). On the same count and under the same terms, in the case of `CC(=O)/C(=C\N(C)C)Sc1ccc(Cl)cc1` it was 4.05% [at 36.9 µM] (inactive). Consider `COc1cc(/C=C2\C(=N)N3N=CSC3=NC2=O)cc(Br)c1OC(=O)c1ccco1`, for which the “activity, negative = inhibitor” value is 28.5% (inactive). As for `CC(C)(C)n1ncc2c(=O)n(CC(=O)NCc3ccc(F)cc3)cnc21`, the Potency is 14 µM (active). As for `O=C(CCCCl)Oc1ccc2cc(-c3ccc4ccccc4n3)c(=O)oc2c1`, the “activity, negative = inhibitor” value is 19.5% (inactive). The same measure, in the same setting: in the case of `NC(=O)c1ccc(NC(=O)C#Cc2ccccc2)cc1` it was -24.9% [at 36.9 µM] (inactive). On the same count and under the same terms, in the case of `O=S(=O)(Nc1ccc(C(O)(C(F)(F)F)C(F)(F)F)cc1)c1ccc(Cl)c2nonc12` it was -13.6% [at 36.9 µM] (inactive); in that of `COCc1ccc(O)c2ncccc12`, -0.742% [at 36.9 µM] (inactive). As for `CCn1c(O)c(/C=N/N=C/c2ccc(OC)cc2)c2cc(C3=NNC(=O)CC3)ccc21`, the Potency is 6.51 µM (active). The same measure, in the same setting: with `O=C(NCc1cccc(C(F)(F)F)c1)c1cccc2c1C(=O)c1ccc(N3CCC(Cc4ccccc4)CC3)cc1S2(=O)=O` the figure was 18.4 µM (active); with `Cc1ccc(NC(=O)/C=C/c2ccc([N+](=O)[O-])s2)cc1`, 10.3 µM (active). For the compound `Cc1cc(C)cc(NC(=S)NC(=O)C2CC2)c1`, the “activity, negative = inhibitor” value is 1.05% (inactive). With `C=CCSc1nnc(C)c(/C=C/Nc2ccc(Cl)cc2)n1`, the Potency is 18.4 µM (active). For the compound `C=CCOC(=O)C1=C(C)Nc2nnnn2C1c1cccs1` (stereo not drawn), the “activity, negative = inhibitor” value is -25.7% [at 36.9 µM] (inactive). Consider `O=C(NCc1ccccc1)C1Cc2c(-c3cccc(F)c3)ccnc2O1` (stereo not drawn), for which the Potency was 2.8 µM (active). For `COC(=O)Cn1c(C)c(/C=C/c2cc[n+](C)cc2)c2ccccc21`, the Potency is 9.2 µM (active). The same measure, in the same setting: with `COc1ccc(NC(=O)C2Cc3c(-c4cccc(C(C)=O)c4)ccnc3O2)cc1` (stereo not drawn) the figure was 3.53 µM (active); with `COc1cc(C(=O)NCCOc2cc(C)cc(C)c2)cc(OC)c1OC`, 2.8 µM (active); with `COc1ccc(NC(=O)CSc2nc3c(oc4ccccc43)c(=O)n2Cc2ccco2)cc1Cl`, 18.4 µM (active). Same read-out and setting: in the case of `CC(=O)Nc1ccc(S(=O)(=O)N2CCSc3ccccc32)cc1` it was 2.5 µM (active). The same measure, in the same setting: in the case of `CCN(CC)c1ccc(/C=C/c2ccccn2)cc1` it was 20.6 µM (active). Regarding `COc1ccc(S(=O)(=O)Nc2cccc3ccccc23)cc1`, the Potency was 10.3 µM (active). For the compound `COc1cc(OC)cc(C(=O)Nc2ccc(N3CCN(C(=O)c4cccs4)CC3)cc2)c1`, the Potency is 7.9 µM (active). For `COc1ccc(Cn2c(C)nc3c(c2=O)c2nc4ccccc4nc2n3Cc2ccco2)cc1`, the Potency is 18.4 µM (active). `N#C/C=C/N1CCN(C(=O)c2ccco2)CC1`: the “activity, negative = inhibitor” value was 15% [at 36.9 µM] (inactive).

Regarding `CC1C/C(=N\NC(N)=S)c2cc(Cl)ccc2S1` (stereo not drawn), the “activity, negative = inhibitor” value was 6.56% (inactive).

Turning to `Cc1nc(-c2ccc(Cl)cc2)sc1C(=O)NN`, the Potency was 14 µM (active). Still for that read-out and setting: in the case of `O=S(=O)(Nc1nc2ccccc2nc1N1CCN(c2ccccc2)CC1)c1ccc(F)cc1` it was 18.4 µM (active); in that of `CCN(CC)c1nc2ccccc2nc1C(C#N)C(=O)NCCc1ccccc1` (stereo not drawn), 7.31 µM (active). The same measure, in the same setting: with `COc1cc(C2C3=C(COC3=O)Oc3cc4c(cc32)OCO4)ccc1OC(C)=O` (stereo not drawn) the figure was 3.14 µM (active); with `CN(C)c1ccc(/C=C(\C#N)C(=O)Nc2nc3c(s2)CCN(Cc2ccccc2)C3)cc1`, 0.396 µM (active). Still for that read-out and setting: with `Cc1ccnc(N/C=C(\C#N)c2nc(-c3cccc(Br)c3)cs2)c1` the figure was 15.8 µM (active).

As for `CN(C)c1ccc(/C=C2\SC(N3CCCCC3)=NC2=O)cc1`, the Potency was 23.1 µM (active). Same read-out and setting: with `CN(C)c1ccc(/C=C/c2ccnc3ccccc23)c(N)c1` the figure was 8.2 µM (active); with `c1ccc2c(c1)nc(NCC1CCCO1)c1nnnn12` (stereo not drawn), 18.4 µM (active); with `COc1ccc(NC(=O)C2(C)Cc3c(-c4cccc(NC(C)=O)c4)ccnc3O2)cc1` (stereo not drawn), 2.8 µM (active). Regarding `COc1cccc(/C(O)=C/c2nc3ccc(C(=O)NCCc4ccc(Cl)cc4)cc3[nH]c2=O)c1`, the Potency was 16.4 µM (active). The same measure, in the same setting: with `COc1cc(OC)cc(C(=O)N/N=C/c2ccc(OC)c(COc3ccc4ccccc4c3)c2)c1` the figure was 12.5 µM (active); with `O=C(N/N=C/c1ccc(Cl)cc1)c1cc2c(s1)-c1ccccc1CC2`, 5.59 µM (active). Take `CCOC(=O)c1c(C)sc(-c2c(-c3ccccc3)[nH]c3[nH]c(=O)[nH]c(=O)c23)c1O`: the Potency is 23.1 µM (active). Consider `Cc1cc2cc(C#N)c(SCC(=O)Nc3nonc3C)nc2cc1C`, for which the Potency was 23.1 µM (active). The same measure, in the same setting: with `CN(C)c1ccc(/C=C/c2ccnc3ccc(-c4ccccc4)cc23)cc1` the figure was 9.2 µM (active); with `Nc1c(C(=O)c2ccccc2)sc2nsc(SCCN3CCOCC3)c12`, 7.31 µM (active); with `CCOC(=O)c1[nH]c(C)c(C(=O)Nc2cc(OC)ccc2OC)c1C`, 1.77 µM (active). As to `C=CCSc1nc2ccccc2n1C(=O)/C=C/c1cc(OC)c(OC)c(OC)c1`, the Potency was 6.27 µM (active). The same measure, in the same setting: with `CCOc1ccc2nc(NC(=O)c3nc(SC(C)C)ncc3Cl)sc2c1` the figure was 11.6 µM (active).

The values above are taken from PubChem BioAssay AID651815 (National Center for Advancing Translational Sciences (NCATS), 2012).
